# From PubChem BioAssay
# Values without a mark were called inactive. For some assays here: Results with a measured potency or affinity are listed apart. Active and inactive are the calls of the source. Unless noted, the rule behind the calls is not given here.
# Experiments:
# [1] = antimalarial activity against Dd2 strain (AID 2302;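 active = growth inhibition above 50% at the single 2 µM test dose, taken to imply half-maximal potency below 2 µM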;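 note: 0% = DMSO untreated growth and 100% = chloroquine plus artemisinin killed control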); conditions: P. falciparum Dd2 in RBCs, LDH growth readout, 72 h; at 2 µM; active compounds read high
# [2] = HepG2 cytotoxicity, primary screen, cytotoxicity control for P. falciparum antimalarial project, cell-based, ATP luminescence (AID 2303;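 active = inhibition above 50%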;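 note: 0% = DMSO wells and 100% = digitonin-killed cells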); conditions: HepG2 viability, 24-48 h, at 10 µM, active compounds read high
# [3] = molecular target: L-lactate dehydrogenase (Plasmodium falciparum (isolate CDC / Honduras)) (UniProt Q27743); test: PfLDH activity inhibition – cell lysate, 3D7 strain, counter-screen for P. falciparum growth inhibition project (AID 2304);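 note: 0% = vehicle and 100% = reference inhibitor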; conditions: P. falciparum 3D7 crude extract, LDH APAD/NBT absorbance; at 2 µM; active compounds read high
# [4] = inhibition of 3D7 malaria parasite growth – strain 3D7 (AID 2306);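 note: 0% = DMSO wells and 100% = chloroquine plus artemisinin control wells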; conditions: P. falciparum 3D7 erythrocytic growth, LDH absorbance, 72 h; at 2 µM; active compounds read high
# [5] = molecular target: Calcium-dependent protein kinase 1 (Plasmodium falciparum (isolate 3D7)) (UniProt P62344); test: PfCDPK1 kinase inhibitors, biochemical, TCAMS library (AID 1159585; cut-off not given, nearly all actives have IC50 up to about 0.98 µM;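 note: inhibitors leave more ATP so luminescence rises with inhibition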); conditions: recombinant PfCDPK1, Kinase-Glo ATP depletion luminescence
# [6] = molecular target: Plasmodium falciparum protein kinase 6 (PK6, PF3D7_1337100) (UniProt Q8IDW1); test: PfPK6 kinase inhibitors, biochemical, TCAMS library (AID 1159586); conditions: recombinant PfPK6, Kinase-Glo ATP depletion luminescence
# [7] = molecular target: Protein kinase 7 (PK7), Plasmodium falciparum 3D7 (PF3D7_0213400) (UniProt Q7YTF7); test: inhibition of Plasmodium PK7 catalytic activity – biochemical, TCAMS antimalarial set, Kinase-Glo luminescence (AID 1159587); conditions: recombinant PfPK7, Kinase-Glo ATP depletion luminescence
# [8] = molecular target: Calcium-dependent protein kinase 4 (Plasmodium falciparum (isolate 3D7)) (UniProt Q8IBS5); test: PfCDPK4 kinase inhibitors, biochemical, TCAMS library (AID 1159588; cut-off not given, nearly all actives have IC50 up to about 0.91 µM); conditions: recombinant PfCDPK4, Kinase-Glo ATP depletion luminescence
# Calcium-dependent protein kinase 4 (Plasmodium falciparum (isolate 3D7)), sequence (Q8IBS5 whole entry, looked up): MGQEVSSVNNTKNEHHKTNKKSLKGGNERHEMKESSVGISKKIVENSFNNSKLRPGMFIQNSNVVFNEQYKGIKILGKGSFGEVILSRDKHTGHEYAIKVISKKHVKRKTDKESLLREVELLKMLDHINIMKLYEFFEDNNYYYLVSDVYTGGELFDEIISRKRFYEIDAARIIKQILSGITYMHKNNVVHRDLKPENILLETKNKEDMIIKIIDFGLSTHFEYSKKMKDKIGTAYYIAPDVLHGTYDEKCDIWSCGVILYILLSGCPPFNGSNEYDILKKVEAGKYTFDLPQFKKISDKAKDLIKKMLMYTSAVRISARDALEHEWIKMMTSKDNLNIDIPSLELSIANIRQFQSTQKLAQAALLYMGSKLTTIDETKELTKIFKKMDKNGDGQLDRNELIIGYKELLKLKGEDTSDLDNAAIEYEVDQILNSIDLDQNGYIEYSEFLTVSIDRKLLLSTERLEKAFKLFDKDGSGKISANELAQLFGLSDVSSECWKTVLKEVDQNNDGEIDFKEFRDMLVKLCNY
# L-lactate dehydrogenase (Plasmodium falciparum (isolate CDC / Honduras)), sequence (Q27743 whole entry, looked up): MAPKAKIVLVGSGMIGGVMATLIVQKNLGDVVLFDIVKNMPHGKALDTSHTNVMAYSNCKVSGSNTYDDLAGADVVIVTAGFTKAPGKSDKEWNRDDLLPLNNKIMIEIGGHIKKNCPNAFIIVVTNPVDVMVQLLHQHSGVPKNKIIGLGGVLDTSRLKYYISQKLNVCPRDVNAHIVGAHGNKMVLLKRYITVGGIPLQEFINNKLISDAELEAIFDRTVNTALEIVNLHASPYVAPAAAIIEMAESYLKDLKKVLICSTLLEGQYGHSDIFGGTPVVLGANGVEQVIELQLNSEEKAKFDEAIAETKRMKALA
# Plasmodium falciparum protein kinase 6 (PK6, PF3D7_1337100), sequence (Q8IDW1 1-305): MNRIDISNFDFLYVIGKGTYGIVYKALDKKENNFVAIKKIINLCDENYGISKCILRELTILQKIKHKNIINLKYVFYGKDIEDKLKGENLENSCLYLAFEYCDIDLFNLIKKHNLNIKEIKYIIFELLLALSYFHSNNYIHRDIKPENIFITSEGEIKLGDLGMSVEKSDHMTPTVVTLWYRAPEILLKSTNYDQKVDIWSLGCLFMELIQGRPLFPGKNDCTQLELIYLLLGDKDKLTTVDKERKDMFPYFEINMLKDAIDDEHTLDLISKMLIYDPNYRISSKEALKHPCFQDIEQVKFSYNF
# Calcium-dependent protein kinase 1 (Plasmodium falciparum (isolate 3D7)), sequence (P62344 whole entry, looked up): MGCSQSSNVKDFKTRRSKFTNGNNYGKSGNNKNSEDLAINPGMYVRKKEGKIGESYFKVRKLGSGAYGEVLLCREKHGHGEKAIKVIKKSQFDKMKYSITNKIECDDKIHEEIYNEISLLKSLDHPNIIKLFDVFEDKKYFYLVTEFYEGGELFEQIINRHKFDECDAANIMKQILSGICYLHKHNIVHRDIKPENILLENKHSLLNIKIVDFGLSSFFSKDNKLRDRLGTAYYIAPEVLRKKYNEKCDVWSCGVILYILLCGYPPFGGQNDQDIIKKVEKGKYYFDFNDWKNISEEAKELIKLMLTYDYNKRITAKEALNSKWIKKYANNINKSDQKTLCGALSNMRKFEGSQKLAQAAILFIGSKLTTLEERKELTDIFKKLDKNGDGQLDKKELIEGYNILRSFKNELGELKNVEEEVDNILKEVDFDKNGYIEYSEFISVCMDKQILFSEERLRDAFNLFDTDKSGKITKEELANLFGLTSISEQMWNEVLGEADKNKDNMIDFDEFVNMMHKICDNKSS
# Protein kinase 7 (PK7), Plasmodium falciparum 3D7 (PF3D7_0213400), sequence (Q7YTF7 1-343): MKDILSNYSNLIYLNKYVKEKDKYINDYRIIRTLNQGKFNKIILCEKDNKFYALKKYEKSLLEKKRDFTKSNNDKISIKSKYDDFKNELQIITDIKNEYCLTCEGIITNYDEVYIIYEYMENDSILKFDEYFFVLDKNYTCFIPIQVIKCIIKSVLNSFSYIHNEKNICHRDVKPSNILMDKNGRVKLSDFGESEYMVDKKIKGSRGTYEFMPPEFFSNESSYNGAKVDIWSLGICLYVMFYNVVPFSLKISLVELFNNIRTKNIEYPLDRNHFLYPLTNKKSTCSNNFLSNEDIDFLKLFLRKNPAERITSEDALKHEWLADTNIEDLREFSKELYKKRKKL
Compound,growth inhibition [1],inhibition [2],inhibition [3] [%],growth inhibition [4],outcome [5],outcome [6],outcome [7],outcome [8]
CC1CCCCN1CCCNc1nc(NCc2ccccc2)c2ccccc2n1 (stereo not given),14%,24%,0,95% (active),inactive,inactive,inactive,inactive
COc1ccc2nccc(NN=Cc3ccccc3F)c2c1,98% (active),23%,-2,103% (active),inactive,inactive,inactive,inactive
CC(=O)Nc1ccc(C(=O)Nc2cccc(-c3cccc(-c4nc5c(C)cccc5[nH]4)c3)c2)cn1,100% (active),16%,-2,101% (active),inactive,inactive,inactive,inactive
CCOC(=O)c1ccc(NC(=O)Nc2ccc(-c3ccc(-c4nc5ccc(C(F)(F)F)cc5[nH]4)cc3)cc2)cc1,52% (active),20%,-2,102% (active),inactive,inactive,inactive,inactive
O=C(/C=C/c1cccc(Br)c1)NCCCCCN1CCC(c2c[nH]c3ccccc23)CC1,15%,38%,0,100% (active),inactive,inactive,inactive,inactive
CC(C)CCN(Cc1cncn1Cc1ccccc1F)C(=O)c1cncc(-c2ccccc2)c1,3%,1%,-5,96% (active),inactive,inactive,inactive,inactive
CNC(=O)COc1cc(C)c(C2CCN(CCCCNC(=O)c3ccc(-c4ccc(C(F)(F)F)cc4)cc3)CC2)cc1C,72% (active),38%,4,100% (active),inactive,inactive,inactive,inactive
COc1cc2c(C3CCN(CC4CCN(C(=O)/C=C/c5ccc(Cl)c(Cl)c5)CC4)CC3)c[nH]c2cn1,88% (active),27%,-1,101% (active),inactive,inactive,inactive,inactive
Nc1nc(N)c2c(ccc3ccccc32)n1,20%,60% (active),-1,98% (active),inactive,inactive,inactive,inactive
COc1ccc(C=NNc2ccnc3cc(F)c(C)cc23)c2ccccc12,85% (active),-6%,3,101% (active),inactive,inactive,inactive,inactive
COc1ccc(-c2ccc(NC(=O)c3ccc(Cl)cc3)cc2)cc1CN(C)CCN(C)C,61% (active),37%,-2,97% (active),inactive,inactive,inactive,inactive
Nc1ncnc2cc(-c3cccc(S(N)(=O)=O)c3)sc12,99% (active),13%,2,98% (active),inactive,inactive,inactive,inactive
CCOc1ccc(NC(=O)c2ccc(NCCCN3CC(C)CC(C)C3)c([N+](=O)[O-])c2)cc1 (stereo not given),60% (active),3%,-4,101% (active),inactive,inactive,inactive,inactive
COc1ccc(-c2cnc3ccc(NCc4ccc(S(N)(=O)=O)cc4)nn23)cc1,99% (active),19%,-2,96% (active),inactive,inactive,inactive,inactive
Cc1cccc(OCC2CCN(c3ncc(C(=O)NC4CC4)cc3Cl)CC2)c1,78% (active),-4%,-2,90% (active),inactive,inactive,inactive,inactive
COc1ccccc1N1CCN(C(C(=O)NCc2ccc3c(c2)OCO3)c2ccc3c(c2)OCCCO3)CC1 (stereo not given),13%,15%,5,88% (active),inactive,inactive,inactive,inactive
COc1ccc2nccc(CCC3(O)CCC(NCc4cc5c(cc4F)SCC(=O)N5)CC3)c2c1 (stereo not given),48%,9%,-2,87% (active),inactive,inactive,inactive,inactive
CC(C)N(C(=O)CSc1nc2cc(Cl)ccc2c(=O)n1Cc1ccccc1)C(C)C,97% (active),-14%,-5,100% (active),inactive,inactive,inactive,inactive
CCN(CC)CCN(Cc1ccc(-c2ccc(C(F)(F)F)cc2)cc1)C(=O)Cn1c(CCc2ccccc2F)nc(=O)c2ccccc21,54% (active),39%,-1,95% (active),inactive,inactive,inactive,inactive
O=C(CSc1nc(-c2ccccc2Cl)ns1)Nc1cccc(Cl)c1,89% (active),-8%,-4,96% (active),inactive,inactive,inactive,inactive

Compound,growth inhibition [1],inhibition [2],inhibition [3] [%],growth inhibition [4],outcome [5],outcome [6],outcome [7],outcome [8]
CCOc1ccccc1[C@H]1[C@H](C(=O)C(C)(C)C)N2c3ccc(Br)cc3C=CC2C12C(=O)c1ccccc1C2=O (stereo not given in full),94% (active),17%,1,95% (active),inactive,inactive,inactive,inactive
COc1ccc2ncc(F)c([C@@H](O)CN3CCC(NCc4cc(C#N)c5c(c4)CCO5)CC3)c2n1,50% (active),15%,4,92% (active),inactive,inactive,inactive,inactive
CS(=O)(=O)N1CC2(CCN(CCC(NC(=O)NCc3ccccc3Cl)c3ccc(Cl)c(Cl)c3)CC2)c2ccccc21 (stereo not given),98% (active),12%,-7,85% (active),inactive,inactive,inactive,inactive
N#Cc1ccc2c(c1)CCN(CCC1CCC(NC(=O)c3cccc(-c4ccc(F)cc4)c3)CC1)CC2 (stereo not given),10%,32%,-3,92% (active),inactive,inactive,inactive,inactive
CCC(CC)n1c(C)cc2c3c(N)nc(N)nc3ccc21,95% (active),61% (active),1,95% (active),inactive,inactive,inactive,inactive
O=C(Nc1cccc(Cl)c1Cl)Nc1ccnc2ccccc12,47%,31%,4,100% (active),inactive,inactive,inactive,inactive
CC1(C)N=C(N)N=C(N)N1OCCCSc1ccccc1,94% (active),69% (active),0,93% (active),inactive,inactive,inactive,inactive
CCN1CCN(CCCNc2ccnc3cc(Cl)ccc23)CC1,77% (active),7%,2,101% (active),inactive,inactive,inactive,inactive
Cc1cccc2[nH]c(-c3ccc(-c4ccc(NC(=O)Nc5ccsc5)cc4)cc3)nc12,70% (active),49%,5,101% (active),inactive,inactive,inactive,inactive
CCNc1cc(C)nc(Nc2ccc(F)cc2)n1,57% (active),1%,-7,101% (active),inactive,inactive,inactive,inactive
COc1ccc(Nc2nccc(NCC(O)c3cccc(C(F)(F)F)c3)n2)cc1 (stereo not given),33%,22%,-2,98% (active),inactive,inactive,inactive,inactive
Cc1cc(C)c(S(=O)(=O)N2CCCCC(c3cccc(C(F)(F)F)c3)=N2)c(C)c1,95% (active),-1%,-2,94% (active),inactive,inactive,inactive,inactive
COc1cc(-c2cc(-c3ccc(OCCN(C)C)cc3)[nH]c2-c2ccncc2)ccc1Cl,100% (active),28%,-2,101% (active),inactive,inactive,inactive,inactive
O=C1COC(c2ccccc2)(c2ccccc2)CN1CC1CCN(Cc2ccc(O)cc2Cl)C1 (stereo not given),81% (active),53% (active),2,85% (active),inactive,inactive,inactive,inactive
Cc1cccc(CN2CCN(c3ncc(C(=O)NC4CC4)cc3Cl)CC2)c1,73% (active),2%,-4,84% (active),inactive,inactive,inactive,inactive
O=C(Nc1cccc(F)c1)N(Cc1ccc(-c2ccc(CN3CCNCC3)cc2)cc1)C1CCN(Cc2ccccc2)CC1,53% (active),18%,0,101% (active),inactive,inactive,inactive,inactive
N=C(N)c1ccc2nc(SCc3ccccc3)[nH]c2c1,100% (active),-1%,1,97% (active),inactive,inactive,inactive,inactive
O=C(Nc1ccc(Oc2ccccc2)cc1)N(Cc1ccc(-c2cccc(CN3CCNCC3)c2)cc1)C1CCN(Cc2ccccc2)CC1,53% (active),10%,-1,93% (active),inactive,inactive,inactive,inactive
CCOC(=O)CCCc1cc(NC2CCN(C)CC2)nc(Nc2ccc(OC)cc2)n1,17%,41%,-2,99% (active),inactive,inactive,inactive,inactive
FC(F)(F)c1ccc2nc(-c3cccc(-c4ccc(CNCC5CCCO5)cc4)c3)[nH]c2c1 (stereo not given),99% (active),29%,-7,99% (active),inactive,inactive,inactive,inactive
